# From the supplement of paper PMC10105736
# Values without a mark were called inactive.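 The calls were made as follows: active = MAPPIT score above the 99th percentile of random reference set scores in the same batch; inactive = at or below it.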
# Assays:
# Experiment in all cases: MAPPIT interaction score (arbitrary units); higher = stronger binary interaction signal, active = hit call of the paper
# CG1607 = settings: MAPPIT configuration: N-N; pair source set: DPIM
# CG12567 = settings: MAPPIT configuration: N-N; pair source set: Finley_Y2H
# mRpL47 = settings: MAPPIT configuration: N-N; pair source set: Finley_Y2H
# CG8173 = settings: MAPPIT configuration: N-N; pair source set: screen_1
# Vsx2 = settings: MAPPIT configuration: N-N; pair source set: screen_2
# CG31740 = settings: MAPPIT configuration: N-N; pair source set: screen_2
# CG4250 = settings: MAPPIT configuration: N-C; pair source set: screen_4
# lms = settings: MAPPIT configuration: N-N; pair source set: screen_1
# CG44250 = settings: MAPPIT configuration: N-N; pair source set: screen_2
# lwr = settings: MAPPIT configuration: N-N
# CG4619 = settings: MAPPIT configuration: N-N; pair source set: DPIM
# CG14985 = settings: MAPPIT configuration: N-N; pair source set: screen_2
# Arpc3A = settings: pair source set: Lit-BM-16
# CG2120 = settings: MAPPIT configuration: N-C; pair source set: screen_3
# Odj = settings: MAPPIT configuration: N-N; pair source set: screen_2
# caup = settings: MAPPIT configuration: N-C; pair source set: screen_3
# CG46385 = settings: MAPPIT configuration: N-N; pair source set: screen_1
# CG7011 = settings: MAPPIT configuration: N-N; pair source set: Lit-BS-16
# CG15545 = settings: MAPPIT configuration: N-N; pair source set: Curagen_low_conf
# CG1640 = settings: MAPPIT configuration: N-C; pair source set: screen_4
# Pex5 = settings: MAPPIT configuration: N-N; pair source set: Curagen_low_conf
# C15 = settings: MAPPIT configuration: N-N; pair source set: Lit-BS-16
# CG4116 = settings: MAPPIT configuration: N-N; pair source set: Curagen_high_conf
# CG5111 = settings: MAPPIT configuration: N-C; pair source set: screen_3
# CG17377 = settings: MAPPIT configuration: N-C; pair source set: screen_4
# CG32817 = settings: MAPPIT configuration: N-N; pair source set: screen_2
# Mst87F = settings: MAPPIT configuration: N-N; pair source set: screen_2
# CG8997 = settings: MAPPIT configuration: N-N; pair source set: Finley_Y2H
# CG3517 = settings: MAPPIT configuration: N-N; pair source set: screen_1
# CG31406 = settings: pair source set: RRS
# Hakai = settings: MAPPIT configuration: N-N; pair source set: DPIM
# Lkb1 = settings: MAPPIT configuration: N-N; pair source set: DPIM
# RnrS = settings: MAPPIT configuration: N-N; pair source set: DPIM
# bai = settings: MAPPIT configuration: N-N; pair source set: DPIM
# mRpS24 = settings: MAPPIT configuration: N-N; pair source set: DPIM
# scf = settings: MAPPIT configuration: N-N; pair source set: DPIM
# CG14044 = settings: MAPPIT configuration: N-N; pair source set: Finley_Y2H
# Atg1 = settings: MAPPIT configuration: N-N; pair source set: Finley_Y2H
# CG3703 = settings: MAPPIT configuration: N-N; pair source set: Finley_Y2H
# CG9132 = settings: MAPPIT configuration: N-N; pair source set: Finley_Y2H
# CG9536 = settings: MAPPIT configuration: N-N; pair source set: DPIM
# Ktl = settings: MAPPIT configuration: N-N; pair source set: screen_2
# Tina-1 = settings: MAPPIT configuration: N-N; pair source set: DPIM
# CG9775 = settings: MAPPIT configuration: N-N; pair source set: DPIM
# CG9986 = settings: MAPPIT configuration: N-N; pair source set: Lit-BS-16
# HP1e = settings: MAPPIT configuration: N-N; pair source set: Lit-BS-16
# CkIIalpha = settings: MAPPIT configuration: N-N; pair source set: Lit-BM-16
# Doa = settings: MAPPIT configuration: N-N; pair source set: Finley_Y2H
# Smg6 = settings: MAPPIT configuration: N-N; pair source set: Finley_Y2H
# Srp54 = settings: MAPPIT configuration: N-N; pair source set: Finley_Y2H
# 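Also: HEK293T cells with Epo stimulation, STAT-responsive firefly luciferase reporter, fold induction versus unstimulated cells divided by the larger fold induction of two negative controls lacking either bait or prey.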
# Chain of Doa (chain, as listed by the source): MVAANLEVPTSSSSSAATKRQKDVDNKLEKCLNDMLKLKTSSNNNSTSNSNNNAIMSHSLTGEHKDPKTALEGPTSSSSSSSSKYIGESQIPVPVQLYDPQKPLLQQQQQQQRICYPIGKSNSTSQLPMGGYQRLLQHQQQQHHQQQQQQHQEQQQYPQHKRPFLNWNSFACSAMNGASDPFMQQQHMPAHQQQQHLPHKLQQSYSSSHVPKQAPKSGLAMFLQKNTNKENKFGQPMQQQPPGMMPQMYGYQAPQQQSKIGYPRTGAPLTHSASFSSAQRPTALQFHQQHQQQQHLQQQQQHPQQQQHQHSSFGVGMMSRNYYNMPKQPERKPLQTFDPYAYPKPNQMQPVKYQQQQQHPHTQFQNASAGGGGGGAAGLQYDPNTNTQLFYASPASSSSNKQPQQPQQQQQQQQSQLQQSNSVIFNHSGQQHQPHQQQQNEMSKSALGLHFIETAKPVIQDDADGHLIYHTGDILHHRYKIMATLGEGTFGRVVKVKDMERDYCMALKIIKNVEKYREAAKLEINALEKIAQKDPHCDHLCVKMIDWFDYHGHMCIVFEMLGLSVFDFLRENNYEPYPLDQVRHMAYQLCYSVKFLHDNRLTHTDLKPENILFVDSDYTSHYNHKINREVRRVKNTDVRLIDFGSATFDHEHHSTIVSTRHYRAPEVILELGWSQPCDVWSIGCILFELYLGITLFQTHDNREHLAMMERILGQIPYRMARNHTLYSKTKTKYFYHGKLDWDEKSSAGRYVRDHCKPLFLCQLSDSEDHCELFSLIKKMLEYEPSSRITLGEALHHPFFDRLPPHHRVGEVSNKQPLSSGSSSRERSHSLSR
# Chain of Gsc (chain, as listed by the source): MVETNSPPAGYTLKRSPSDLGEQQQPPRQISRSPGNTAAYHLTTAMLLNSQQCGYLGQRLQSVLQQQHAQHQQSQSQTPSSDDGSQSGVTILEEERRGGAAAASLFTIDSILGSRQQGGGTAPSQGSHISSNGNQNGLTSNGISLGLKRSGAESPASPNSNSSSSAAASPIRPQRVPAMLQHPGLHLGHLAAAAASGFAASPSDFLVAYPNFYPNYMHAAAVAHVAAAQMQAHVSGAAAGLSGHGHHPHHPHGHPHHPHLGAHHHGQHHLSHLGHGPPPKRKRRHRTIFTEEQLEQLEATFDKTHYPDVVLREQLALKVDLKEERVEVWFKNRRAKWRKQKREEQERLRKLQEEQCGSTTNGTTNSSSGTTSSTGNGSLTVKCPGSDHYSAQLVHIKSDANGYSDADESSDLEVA
# Chain of Hsc70-1 (chain, as listed by the source): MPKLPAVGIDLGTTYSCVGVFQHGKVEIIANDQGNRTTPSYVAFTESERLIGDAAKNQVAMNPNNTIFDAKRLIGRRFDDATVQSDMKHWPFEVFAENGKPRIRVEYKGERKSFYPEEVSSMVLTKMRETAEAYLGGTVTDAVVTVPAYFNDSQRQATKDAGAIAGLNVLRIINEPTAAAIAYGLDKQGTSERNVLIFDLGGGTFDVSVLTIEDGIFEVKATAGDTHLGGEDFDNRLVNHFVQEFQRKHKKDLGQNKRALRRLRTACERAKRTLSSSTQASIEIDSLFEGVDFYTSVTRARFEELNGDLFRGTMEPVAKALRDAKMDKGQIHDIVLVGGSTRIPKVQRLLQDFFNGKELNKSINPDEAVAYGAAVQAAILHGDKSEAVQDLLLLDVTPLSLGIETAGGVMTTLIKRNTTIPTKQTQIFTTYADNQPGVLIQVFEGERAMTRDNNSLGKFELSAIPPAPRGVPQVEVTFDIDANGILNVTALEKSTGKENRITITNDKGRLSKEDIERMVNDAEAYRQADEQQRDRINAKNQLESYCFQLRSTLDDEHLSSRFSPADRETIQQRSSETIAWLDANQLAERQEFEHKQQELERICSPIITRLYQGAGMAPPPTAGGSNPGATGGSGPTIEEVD
# Chain of dsx (chain, as listed by the source): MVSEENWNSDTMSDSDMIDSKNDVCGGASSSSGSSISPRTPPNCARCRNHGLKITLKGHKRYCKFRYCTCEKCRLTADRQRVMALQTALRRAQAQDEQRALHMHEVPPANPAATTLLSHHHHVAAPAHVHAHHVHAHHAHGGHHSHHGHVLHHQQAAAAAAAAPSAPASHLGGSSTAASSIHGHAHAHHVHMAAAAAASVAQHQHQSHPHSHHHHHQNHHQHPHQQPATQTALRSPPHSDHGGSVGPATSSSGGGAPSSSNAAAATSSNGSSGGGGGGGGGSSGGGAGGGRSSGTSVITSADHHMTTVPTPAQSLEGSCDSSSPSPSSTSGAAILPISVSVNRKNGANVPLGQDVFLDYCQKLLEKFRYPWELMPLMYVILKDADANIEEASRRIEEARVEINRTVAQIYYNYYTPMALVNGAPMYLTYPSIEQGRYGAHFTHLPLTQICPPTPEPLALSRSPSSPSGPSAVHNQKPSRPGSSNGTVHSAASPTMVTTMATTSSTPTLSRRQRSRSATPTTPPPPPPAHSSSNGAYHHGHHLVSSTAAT
# Chain of bowl (chain, as listed by the source): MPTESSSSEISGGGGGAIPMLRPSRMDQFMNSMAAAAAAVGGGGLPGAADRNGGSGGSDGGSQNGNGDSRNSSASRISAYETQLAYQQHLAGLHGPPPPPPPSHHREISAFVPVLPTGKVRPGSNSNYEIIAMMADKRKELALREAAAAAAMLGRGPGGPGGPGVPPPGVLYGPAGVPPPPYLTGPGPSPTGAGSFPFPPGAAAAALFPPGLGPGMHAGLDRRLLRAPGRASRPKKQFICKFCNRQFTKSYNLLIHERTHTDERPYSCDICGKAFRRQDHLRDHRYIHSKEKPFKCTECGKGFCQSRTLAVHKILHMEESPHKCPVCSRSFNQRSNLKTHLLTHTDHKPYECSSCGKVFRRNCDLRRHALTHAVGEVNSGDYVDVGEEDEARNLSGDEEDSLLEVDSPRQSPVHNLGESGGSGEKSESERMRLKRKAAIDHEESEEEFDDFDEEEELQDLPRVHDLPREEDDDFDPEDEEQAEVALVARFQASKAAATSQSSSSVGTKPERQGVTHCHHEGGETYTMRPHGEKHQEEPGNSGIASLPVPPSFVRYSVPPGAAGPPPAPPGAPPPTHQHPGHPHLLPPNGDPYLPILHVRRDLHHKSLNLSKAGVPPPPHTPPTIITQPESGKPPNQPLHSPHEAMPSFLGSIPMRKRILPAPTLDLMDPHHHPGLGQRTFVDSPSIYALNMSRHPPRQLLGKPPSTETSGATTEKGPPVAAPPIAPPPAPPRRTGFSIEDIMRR
# Chain of Acam (chain, as listed by the source): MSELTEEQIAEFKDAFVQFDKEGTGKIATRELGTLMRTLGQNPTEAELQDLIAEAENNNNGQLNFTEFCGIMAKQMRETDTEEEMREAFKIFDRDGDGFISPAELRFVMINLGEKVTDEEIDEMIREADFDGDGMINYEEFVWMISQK
# Chain of Arpc2 (chain, as listed by the source): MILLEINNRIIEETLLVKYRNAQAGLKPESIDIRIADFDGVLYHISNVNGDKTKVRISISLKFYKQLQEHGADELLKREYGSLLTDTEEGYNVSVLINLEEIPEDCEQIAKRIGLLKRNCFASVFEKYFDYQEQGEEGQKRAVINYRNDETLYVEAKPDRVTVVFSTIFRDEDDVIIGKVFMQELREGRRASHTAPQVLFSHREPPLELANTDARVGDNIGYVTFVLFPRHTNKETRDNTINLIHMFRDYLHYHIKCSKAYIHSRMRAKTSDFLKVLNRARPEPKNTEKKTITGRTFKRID
# Chain of otp (chain, as listed by the source): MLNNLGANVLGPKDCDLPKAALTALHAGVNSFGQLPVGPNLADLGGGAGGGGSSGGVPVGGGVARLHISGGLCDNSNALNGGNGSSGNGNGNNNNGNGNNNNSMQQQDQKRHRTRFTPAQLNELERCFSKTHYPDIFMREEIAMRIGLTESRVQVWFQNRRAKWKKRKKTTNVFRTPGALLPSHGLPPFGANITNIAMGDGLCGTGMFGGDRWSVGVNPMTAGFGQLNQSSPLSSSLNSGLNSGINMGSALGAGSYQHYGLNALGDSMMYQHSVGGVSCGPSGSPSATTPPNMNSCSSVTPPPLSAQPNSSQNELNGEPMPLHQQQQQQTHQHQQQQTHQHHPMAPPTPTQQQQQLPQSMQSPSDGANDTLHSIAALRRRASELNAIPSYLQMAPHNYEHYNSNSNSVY
# Chain of Hsp70Aa (chain, as listed by the source): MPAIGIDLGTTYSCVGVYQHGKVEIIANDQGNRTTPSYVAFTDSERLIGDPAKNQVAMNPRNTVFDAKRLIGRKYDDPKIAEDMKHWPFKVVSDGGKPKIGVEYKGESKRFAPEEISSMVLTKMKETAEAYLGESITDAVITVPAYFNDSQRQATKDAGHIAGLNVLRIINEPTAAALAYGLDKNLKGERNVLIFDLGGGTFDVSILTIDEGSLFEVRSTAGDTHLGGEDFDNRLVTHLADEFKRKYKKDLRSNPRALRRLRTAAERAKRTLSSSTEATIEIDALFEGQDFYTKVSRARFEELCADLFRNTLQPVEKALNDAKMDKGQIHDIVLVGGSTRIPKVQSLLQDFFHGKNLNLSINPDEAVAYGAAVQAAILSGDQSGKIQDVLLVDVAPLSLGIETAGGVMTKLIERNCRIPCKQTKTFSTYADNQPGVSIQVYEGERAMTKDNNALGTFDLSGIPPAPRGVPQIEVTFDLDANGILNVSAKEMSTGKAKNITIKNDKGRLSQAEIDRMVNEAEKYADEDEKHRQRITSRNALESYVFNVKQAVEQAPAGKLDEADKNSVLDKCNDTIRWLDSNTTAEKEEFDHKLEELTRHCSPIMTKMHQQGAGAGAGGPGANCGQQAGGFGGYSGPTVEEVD
# Chain of Vps60 (chain, as listed by the source): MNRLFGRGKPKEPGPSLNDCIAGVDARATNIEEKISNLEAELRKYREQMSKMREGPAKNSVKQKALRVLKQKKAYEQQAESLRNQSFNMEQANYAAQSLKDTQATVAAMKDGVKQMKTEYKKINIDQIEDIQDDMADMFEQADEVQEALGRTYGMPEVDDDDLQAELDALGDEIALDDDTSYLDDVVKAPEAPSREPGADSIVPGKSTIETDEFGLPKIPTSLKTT
substance,measurement,setting,value
Fmr1,MAPPIT interaction score,CG1607,0.0271
prd,MAPPIT interaction score,CG12567,2.65
same,MAPPIT interaction score,mRpL47,0.0739
otp,MAPPIT interaction score,CG8173,-0.108
same,MAPPIT interaction score,Vsx2,-0.232
Gsc,MAPPIT interaction score,CG31740,3.16 (active)
same,MAPPIT interaction score,CG4250,1.43
same,MAPPIT interaction score,lms,-0.637
cher,MAPPIT interaction score,CG44250,0.155
same,MAPPIT interaction score,lwr; pair source set: DPIM,-0.358
pnr,MAPPIT interaction score,CG4619,3.3 (active)
Vps60,MAPPIT interaction score,CG14985,0.0854
Arpc2,MAPPIT interaction score,Arpc3A; MAPPIT configuration: N-C,2.37
same,MAPPIT interaction score,Arpc3A; MAPPIT configuration: N-N,0.165
bowl,MAPPIT interaction score,CG2120,0.273
same,MAPPIT interaction score,Odj,-0.226
same,MAPPIT interaction score,caup,-0.0689
Poxm,MAPPIT interaction score,CG46385,1.84
same,MAPPIT interaction score,CG7011,0.0698
RpL23,MAPPIT interaction score,CG15545,0.083
Acam,MAPPIT interaction score,CG1640,0.679
same,MAPPIT interaction score,Pex5,0.715
bsh,MAPPIT interaction score,C15,0.102
SmD1,MAPPIT interaction score,CG4116,-0.319
Abd-B,MAPPIT interaction score,CG5111,1.34
dsx,MAPPIT interaction score,CG17377,2.14
same,MAPPIT interaction score,CG32817,2.31
same,MAPPIT interaction score,Mst87F,4.59 (active)
lark,MAPPIT interaction score,CG8997,1.37
e(y)3,MAPPIT interaction score,CG3517,3.82 (active)
Hsc70-1,MAPPIT interaction score,CG31406; MAPPIT configuration: N-C,1.43
same,MAPPIT interaction score,CG31406; MAPPIT configuration: N-N,-0.111
same,MAPPIT interaction score,Hakai,0.323
same,MAPPIT interaction score,Lkb1,-0.0906
same,MAPPIT interaction score,RnrS,1
same,MAPPIT interaction score,bai,-0.235
same,MAPPIT interaction score,mRpS24,-0.169
same,MAPPIT interaction score,scf,1.56
zen,MAPPIT interaction score,CG14044,1.38
Rbp6,MAPPIT interaction score,Atg1,0.221
gsb-n,MAPPIT interaction score,CG3703,0.258
Gyc89Da,MAPPIT interaction score,CG9132,0.702
Arf1,MAPPIT interaction score,CG9536,0.397
same,MAPPIT interaction score,Ktl,2.35
same,MAPPIT interaction score,Tina-1,0.274
RpL4,MAPPIT interaction score,CG9775,-0.331
Hsp70Aa,MAPPIT interaction score,CG9986,0.269
same,MAPPIT interaction score,HP1e,0.126
CkIIbeta,MAPPIT interaction score,CkIIalpha,3.04 (active)
Doa,MAPPIT interaction score,Doa,1.07
same,MAPPIT interaction score,Smg6,1.25
same,MAPPIT interaction score,Srp54,-1.75
same,MAPPIT interaction score,lwr; pair source set: Finley_Y2H,-1.12
